About 7,900 targets were measured; listed, in parts, are those with a hit and a random draw of the rest. About 0.6% of all pairs of compound and target were hits.
Key:
Test in all cases: log2 fold change, soluble protein after heating vs DMSO (PISA); higher = thermal stabilisation; K562 cells, 10 uM, 30 min; active = over 0.2 and 3.5 SD of the protein, either way, in both replicates (recomputed)
[1] = compound: C1=CC=C(C=C1)[C@H](COC2=CC3=C(C=C2)NC(=O)N3)NC(=O)C4=CC=CN(C4=O)CC5=CC(=C(C=C5)F)F
In short: (§1)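 Quantification of soluble protein used TMTpro 16plex LC-MS/MS, with channel sums equalised. Samples were the supernatant after 21,000xg for 90 min of pooled aliquots from K562 cells (2×10^6 cells/mL) treated with 10 μM compound for 30 min, heated for 3 min over 48°C-58°C, and extracted in PBS with 0.5% NP-40 at 4°C. Values, from duplicates, describe thermal stability against control samples on a log2 fold-change scale.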

[2] = compound: CC1=C(SC2=C1C(=N[C@H](C3=NN=C(N32)C)CC(=O)N)C4=CC=C(C=C4)Cl)C
In short: as §1

[3] = compound: CC1=C2C(=CC=C1)N=C(N(C2=O)C3=CC=CC=C3C)CN4C=NC5=C(N=CN=C54)N
In short: as §1

[4] = compound: Cc1sc2c(c1C)C(c1ccc(Cl)cc1)=N[C@@H](CC(=O)OC(C)(C)C)c1nnc(C)n1-2
In short: as §1

[5] = compound: c1ccc([C@@H]2C[C@H]2NC2CCNCC2)cc1
In short: as §1

Measured: log2 fold change

NFYB (UniProt P25208)
inactive: [1] -0.015 | [2] -0.119 | [3] -0.165 | [4] -0.048 | [5] 0.057

NELFB isoform 2 (UniProt Q8WX92)
inactive: [1] -0.098 | [2] 0.12 | [3] 0.123 | [4] -0.05 | [5] -0.023

OTULIN (UniProt Q96BN8)
Sequence of UniProt Q96BN8 (Q96BN8 whole entry, looked up): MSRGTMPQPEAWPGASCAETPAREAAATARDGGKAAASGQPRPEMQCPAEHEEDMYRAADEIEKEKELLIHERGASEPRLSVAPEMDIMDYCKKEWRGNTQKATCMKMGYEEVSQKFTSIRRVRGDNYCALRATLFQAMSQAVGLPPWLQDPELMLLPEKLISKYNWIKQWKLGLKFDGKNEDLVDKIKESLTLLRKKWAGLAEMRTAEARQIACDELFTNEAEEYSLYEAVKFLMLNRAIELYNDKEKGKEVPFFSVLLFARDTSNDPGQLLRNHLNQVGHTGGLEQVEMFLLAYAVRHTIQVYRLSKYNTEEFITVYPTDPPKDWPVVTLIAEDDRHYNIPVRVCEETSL
inactive: [1] -0.07 | [2] -0.019 | [3] 0.124 | [4] 0.005 | [5] 0.005

NEDD4L (UniProt Q96PU5)
inactive: [1] 0.014 | [2] 0.038 | [3] 0.039 | [4] 0.054 | [5] 0.027

MRPS5 (UniProt P82675)
inactive: [1] -0.017 | [2] 0.009 | [3] -0.03 | [4] 0.063 | [5] -0.077

PAFAH1B3 (UniProt Q15102)
inactive: [1] -0.076 | [2] 0.139 | [3] 0.128 | [4] -0.132 | [5] -0.096

NUCKS1 (UniProt Q9H1E3)
inactive: [1] 0.044 | [2] -0.053 | [3] 0.032 | [4] -0.029 | [5] -0.007

MTHFD1 (UniProt P11586)
inactive: [1] -0.059 | [2] 0.024 | [3] 0.018 | [4] -0.013 | [5] -0.019

NCK1 (UniProt P16333)
inactive: [1] -0.077 | [2] 0.025 | [3] 0.168 | [4] 0.044 | [5] -0.085

MXRA7 (UniProt P84157)
inactive: [1] 0.008 | [2] 0.167 | [3] 0.293 | [4] 0.002 | [5] 0.024

MRFAP1 (UniProt Q9Y605)
inactive: [1] 0.009 | [2] 0.109 | [3] -0.043 | [4] 0.031 | [5] -0.017

NGLY1 (UniProt Q96IV0)
inactive: [1] -0.084 | [2] 0.01 | [3] 0.114 | [4] 0.014 | [5] -0.046

NANS (UniProt Q9NR45)
inactive: [1] -0.031 | [2] 0.065 | [3] 0.071 | [4] -0.015 | [5] -0.024

NPC1L1 (UniProt Q9UHC9)
inactive: [1] 0.183 | [2] 0.063 | [3] 0.024 | [4] 0.007 | [5] 0.047

MPHOSPH10 (UniProt O00566)
inactive: [1] 0.023 | [2] -0.279 | [3] -0.206 | [4] 0.094 | [5] -0.024

MRPS24 (UniProt Q96EL2)
inactive: [1] -0.016 | [2] -0.026 | [3] -0.026 | [4] 0.148 | [5] 0.037

OTUD4 (UniProt Q01804)
inactive: [1] 0.033 | [2] -0.034 | [3] -0.05 | [4] 0.111 | [5] 0.011

NUP160 (UniProt Q12769)
inactive: [1] -0.013 | [2] 0.043 | [3] 0.038 | [4] 0.014 | [5] 0.044

MRPS22 (UniProt P82650)
inactive: [1] -0.016 | [2] 0.05 | [3] -0.037 | [4] 0.087 | [5] -0.063

NSUN2 (UniProt Q08J23)
inactive: [1] -0.019 | [2] 0.023 | [3] 0.003 | [4] 0 | [5] 0.003

NHLRC2 (UniProt Q8NBF2)
inactive: [1] -0.027 | [2] 0.038 | [3] 0.127 | [4] 0.009 | [5] 0.024

NA, A0A096LPI6
inactive: [1] 0.055 | [2] -0.023 | [3] -0.001 | [4] 0.017 | [5] 0.023

NCAPH (UniProt Q15003)
inactive: [1] -0.067 | [2] 0.011 | [3] 0.109 | [4] -0.007 | [5] 0.001

MRPS25 (UniProt P82663)
inactive: [1] -0.002 | [2] -0.05 | [3] -0.067 | [4] 0.059 | [5] 0.014

MTHFS (UniProt P49914)
Sequence of UniProt P49914 (P49914 whole entry, looked up): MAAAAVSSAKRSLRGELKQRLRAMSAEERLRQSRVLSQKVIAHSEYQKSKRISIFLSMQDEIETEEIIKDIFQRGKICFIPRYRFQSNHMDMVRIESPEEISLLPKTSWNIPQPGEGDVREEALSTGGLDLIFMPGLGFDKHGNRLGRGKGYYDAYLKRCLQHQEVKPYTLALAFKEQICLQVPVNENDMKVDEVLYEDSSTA
inactive: [1] -0.075 | [2] 0.035 | [3] -0.086 | [4] -0.023 | [5] -0.061

NOL11 (UniProt Q9H8H0)
inactive: [1] 0.007 | [2] 0 | [3] -0.008 | [4] -0.014 | [5] 0.025

NCAPG (UniProt Q9BPX3)
inactive: [1] -0.033 | [2] 0.019 | [3] 0.101 | [4] -0.002 | [5] -0.002

MRPL46 (UniProt Q9H2W6)
inactive: [1] 0 | [2] -0.1 | [3] -0.037 | [4] 0.009 | [5] 0.026

MIS12 (UniProt Q9H081)
inactive: [1] -0.02 | [2] 0.013 | [3] 0.064 | [4] -0.117 | [5] -0.022

NOL7 (UniProt Q9UMY1)
Sequence of UniProt Q9UMY1 (Q9UMY1 whole entry, looked up): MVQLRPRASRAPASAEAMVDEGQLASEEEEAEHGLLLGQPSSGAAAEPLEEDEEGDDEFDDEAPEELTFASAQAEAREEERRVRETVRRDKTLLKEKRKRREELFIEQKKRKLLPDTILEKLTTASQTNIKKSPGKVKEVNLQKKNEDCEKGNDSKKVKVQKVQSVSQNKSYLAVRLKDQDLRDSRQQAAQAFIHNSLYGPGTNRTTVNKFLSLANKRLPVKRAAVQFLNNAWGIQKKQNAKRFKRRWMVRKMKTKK
inactive: [1] 0.168 | [2] -0.221 | [3] -0.265 | [4] 0.188 | [5] 0.057

NIBAN1 (UniProt Q9BZQ8)
inactive: [1] -0.017 | [2] 0.015 | [3] 0.056 | [4] 0.028 | [5] 0.03

MMADHC (UniProt Q9H3L0)
inactive: [1] 0.056 | [2] -0.155 | [3] 0.057 | [4] 0.088 | [5] 0.077

NDUFS4 (UniProt O43181)
inactive: [1] 0.078 | [2] -0.04 | [3] -0.096 | [4] 0.093 | [5] 0.086

MTOR (UniProt P42345)
inactive: [1] -0.044 | [2] 0.021 | [3] 0.092 | [4] -0.001 | [5] -0.028

NPEPPS (UniProt P55786)
Sequence of UniProt P55786 (P55786 whole entry, looked up): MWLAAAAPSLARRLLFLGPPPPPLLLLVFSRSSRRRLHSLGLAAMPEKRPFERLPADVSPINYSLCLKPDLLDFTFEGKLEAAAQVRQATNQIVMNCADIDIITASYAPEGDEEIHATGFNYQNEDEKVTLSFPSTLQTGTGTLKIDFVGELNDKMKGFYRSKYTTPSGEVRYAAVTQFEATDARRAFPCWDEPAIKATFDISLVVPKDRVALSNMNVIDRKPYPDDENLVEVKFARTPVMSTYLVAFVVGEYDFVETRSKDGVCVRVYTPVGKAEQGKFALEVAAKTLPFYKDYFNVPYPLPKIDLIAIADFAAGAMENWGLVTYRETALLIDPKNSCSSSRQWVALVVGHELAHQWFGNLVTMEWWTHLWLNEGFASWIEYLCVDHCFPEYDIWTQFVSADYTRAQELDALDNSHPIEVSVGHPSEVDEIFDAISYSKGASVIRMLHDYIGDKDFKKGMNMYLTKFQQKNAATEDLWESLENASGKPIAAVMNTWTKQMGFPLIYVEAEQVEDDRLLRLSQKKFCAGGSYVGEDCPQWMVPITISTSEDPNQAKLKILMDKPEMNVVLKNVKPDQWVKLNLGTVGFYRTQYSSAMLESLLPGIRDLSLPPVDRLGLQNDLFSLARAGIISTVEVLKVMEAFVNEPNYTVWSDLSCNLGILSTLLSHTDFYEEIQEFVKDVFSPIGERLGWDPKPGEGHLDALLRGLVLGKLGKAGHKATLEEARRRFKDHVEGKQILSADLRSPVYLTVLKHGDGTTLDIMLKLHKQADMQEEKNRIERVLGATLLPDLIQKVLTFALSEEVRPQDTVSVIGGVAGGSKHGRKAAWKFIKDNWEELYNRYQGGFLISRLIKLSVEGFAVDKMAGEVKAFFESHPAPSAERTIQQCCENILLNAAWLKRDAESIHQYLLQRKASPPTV
inactive: [1] -0.044 | [2] 0.064 | [3] 0.159 | [4] -0.003 | [5] -0.051

OTUD6B (UniProt Q8N6M0)
inactive: [1] -0.051 | [2] 0.022 | [3] 0.11 | [4] 0.03 | [5] -0.153

MYH10 isoform 3 (UniProt P35580)
Sequence of UniProt P35580 (P35580 whole entry, looked up): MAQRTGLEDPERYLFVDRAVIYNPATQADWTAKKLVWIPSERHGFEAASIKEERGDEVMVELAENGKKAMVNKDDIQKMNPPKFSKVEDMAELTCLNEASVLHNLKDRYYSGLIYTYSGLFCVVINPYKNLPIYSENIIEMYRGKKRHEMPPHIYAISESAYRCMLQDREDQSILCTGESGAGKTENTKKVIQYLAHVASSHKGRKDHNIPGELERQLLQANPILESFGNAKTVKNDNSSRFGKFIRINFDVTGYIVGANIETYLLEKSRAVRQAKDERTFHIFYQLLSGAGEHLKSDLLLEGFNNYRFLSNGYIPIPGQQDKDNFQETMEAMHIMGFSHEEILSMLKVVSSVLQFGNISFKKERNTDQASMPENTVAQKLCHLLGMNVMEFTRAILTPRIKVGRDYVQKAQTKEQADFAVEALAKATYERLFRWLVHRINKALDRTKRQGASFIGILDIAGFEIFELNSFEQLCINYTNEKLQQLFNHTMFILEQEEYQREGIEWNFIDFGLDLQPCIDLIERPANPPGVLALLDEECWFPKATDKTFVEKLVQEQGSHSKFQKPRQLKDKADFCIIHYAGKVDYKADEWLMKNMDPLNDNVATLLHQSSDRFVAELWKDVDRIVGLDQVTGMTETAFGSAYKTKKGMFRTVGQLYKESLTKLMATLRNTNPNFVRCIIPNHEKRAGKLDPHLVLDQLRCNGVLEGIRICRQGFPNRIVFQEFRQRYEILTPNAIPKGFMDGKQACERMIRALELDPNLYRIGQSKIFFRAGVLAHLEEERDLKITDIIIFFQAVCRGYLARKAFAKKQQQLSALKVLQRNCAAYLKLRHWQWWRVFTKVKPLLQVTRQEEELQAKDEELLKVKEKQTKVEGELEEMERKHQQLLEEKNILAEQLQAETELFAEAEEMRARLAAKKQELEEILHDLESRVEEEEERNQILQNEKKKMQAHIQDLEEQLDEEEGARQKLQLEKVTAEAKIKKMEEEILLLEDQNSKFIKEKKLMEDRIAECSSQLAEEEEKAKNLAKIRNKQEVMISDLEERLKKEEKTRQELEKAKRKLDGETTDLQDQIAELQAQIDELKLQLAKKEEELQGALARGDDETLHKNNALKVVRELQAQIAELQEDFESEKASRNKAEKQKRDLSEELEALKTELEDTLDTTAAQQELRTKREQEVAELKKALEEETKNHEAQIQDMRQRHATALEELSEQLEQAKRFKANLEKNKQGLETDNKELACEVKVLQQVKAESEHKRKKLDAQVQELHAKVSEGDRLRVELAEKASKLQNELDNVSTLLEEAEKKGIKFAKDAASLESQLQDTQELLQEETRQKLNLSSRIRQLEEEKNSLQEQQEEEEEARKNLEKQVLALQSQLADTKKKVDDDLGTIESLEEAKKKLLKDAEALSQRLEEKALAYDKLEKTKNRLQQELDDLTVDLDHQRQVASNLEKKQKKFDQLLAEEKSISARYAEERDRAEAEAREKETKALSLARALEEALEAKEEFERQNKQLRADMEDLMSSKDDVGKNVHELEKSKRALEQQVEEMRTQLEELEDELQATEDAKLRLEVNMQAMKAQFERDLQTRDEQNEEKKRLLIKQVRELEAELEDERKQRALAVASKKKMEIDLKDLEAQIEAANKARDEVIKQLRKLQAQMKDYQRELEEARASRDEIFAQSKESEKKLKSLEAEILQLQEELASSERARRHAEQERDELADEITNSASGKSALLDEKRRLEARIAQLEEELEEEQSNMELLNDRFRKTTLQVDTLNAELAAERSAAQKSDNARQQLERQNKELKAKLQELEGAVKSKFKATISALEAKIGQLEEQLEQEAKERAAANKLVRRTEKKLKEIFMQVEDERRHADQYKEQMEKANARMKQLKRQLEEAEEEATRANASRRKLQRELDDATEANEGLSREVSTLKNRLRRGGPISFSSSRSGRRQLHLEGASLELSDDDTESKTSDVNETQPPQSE
inactive: [1] -0.003 | [2] 0.043 | [3] 0.056 | [4] -0.023 | [5] -0.013

NMU (UniProt P48645)
Sequence of UniProt P48645 (P48645 whole entry, looked up): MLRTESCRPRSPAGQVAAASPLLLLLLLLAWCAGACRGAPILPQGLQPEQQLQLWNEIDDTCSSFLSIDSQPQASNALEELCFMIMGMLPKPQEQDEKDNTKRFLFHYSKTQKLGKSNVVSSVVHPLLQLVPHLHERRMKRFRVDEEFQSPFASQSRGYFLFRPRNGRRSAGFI
inactive: [1] -0.109 | [2] 0.008 | [3] -0.03 | [4] 0.066 | [5] -0.086

MUL1 (UniProt Q969V5)
inactive: [1] -0.002 | [2] 0.006 | [3] 0.044 | [4] -0.107 | [5] 0.02

NDFIP1 (UniProt Q9BT67)
Sequence of UniProt Q9BT67 (Q9BT67 whole entry, looked up): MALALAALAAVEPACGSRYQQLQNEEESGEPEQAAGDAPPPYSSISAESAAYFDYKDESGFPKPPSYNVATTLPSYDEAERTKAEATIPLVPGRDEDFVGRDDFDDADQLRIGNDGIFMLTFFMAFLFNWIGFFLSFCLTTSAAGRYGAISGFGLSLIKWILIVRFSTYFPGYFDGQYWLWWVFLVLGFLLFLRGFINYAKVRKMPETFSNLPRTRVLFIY
inactive: [1] 0.035 | [2] -0.162 | [3] -0.076 | [4] -0.111 | [5] 0.052

NDUFB10 (UniProt O96000)
inactive: [1] 0.048 | [2] 0.009 | [3] 0.06 | [4] -0.031 | [5] 0.002

MYH16 (UniProt Q9H6N6)
inactive: [1] -0.164 | [2] -0.042 | [3] -0.142 | [4] 0.069 | [5] -0.034

NDUFA12 (UniProt Q9UI09)
inactive: [1] -0.046 | [2] 0.126 | [3] 0.145 | [4] -0.086 | [5] -0.051

MRPS31 (UniProt Q92665)
inactive: [1] -0.042 | [2] 0.028 | [3] 0.021 | [4] 0.044 | [5] -0.031

OSTM1 (UniProt Q86WC4)
inactive: [1] 0.023 | [2] 0.036 | [3] 0.058 | [4] -0.091 | [5] -0.013

MRPS12 (UniProt O15235)
inactive: [1] 0.019 | [2] -0.121 | [3] -0.176 | [4] 0.093 | [5] 0.061

NDUFB8 (UniProt O95169)
inactive: [1] 0.049 | [2] 0.045 | [3] 0.02 | [4] -0.002 | [5] 0.089

NFX1 (UniProt Q12986)
inactive: [1] -0.011 | [2] -0.161 | [3] -0.068 | [4] 0.115 | [5] -0.163

NOS1AP (UniProt O75052)
inactive: [1] -0.109 | [2] 0.025 | [3] 0.362 | [4] -0.141 | [5] -0.178

NA, A0A494C071
inactive: [1] -0.172 | [2] -0.016 | [3] 0.236 | [4] 0.07 | [5] 0.072

P4HA2 (UniProt O15460)
inactive: [1] 0.006 | [2] -0.033 | [3] -0.014 | [4] -0.007 | [5] -0.043

NCOA7 (UniProt Q8NI08)
Sequence of UniProt Q8NI08 (Q8NI08 whole entry, looked up): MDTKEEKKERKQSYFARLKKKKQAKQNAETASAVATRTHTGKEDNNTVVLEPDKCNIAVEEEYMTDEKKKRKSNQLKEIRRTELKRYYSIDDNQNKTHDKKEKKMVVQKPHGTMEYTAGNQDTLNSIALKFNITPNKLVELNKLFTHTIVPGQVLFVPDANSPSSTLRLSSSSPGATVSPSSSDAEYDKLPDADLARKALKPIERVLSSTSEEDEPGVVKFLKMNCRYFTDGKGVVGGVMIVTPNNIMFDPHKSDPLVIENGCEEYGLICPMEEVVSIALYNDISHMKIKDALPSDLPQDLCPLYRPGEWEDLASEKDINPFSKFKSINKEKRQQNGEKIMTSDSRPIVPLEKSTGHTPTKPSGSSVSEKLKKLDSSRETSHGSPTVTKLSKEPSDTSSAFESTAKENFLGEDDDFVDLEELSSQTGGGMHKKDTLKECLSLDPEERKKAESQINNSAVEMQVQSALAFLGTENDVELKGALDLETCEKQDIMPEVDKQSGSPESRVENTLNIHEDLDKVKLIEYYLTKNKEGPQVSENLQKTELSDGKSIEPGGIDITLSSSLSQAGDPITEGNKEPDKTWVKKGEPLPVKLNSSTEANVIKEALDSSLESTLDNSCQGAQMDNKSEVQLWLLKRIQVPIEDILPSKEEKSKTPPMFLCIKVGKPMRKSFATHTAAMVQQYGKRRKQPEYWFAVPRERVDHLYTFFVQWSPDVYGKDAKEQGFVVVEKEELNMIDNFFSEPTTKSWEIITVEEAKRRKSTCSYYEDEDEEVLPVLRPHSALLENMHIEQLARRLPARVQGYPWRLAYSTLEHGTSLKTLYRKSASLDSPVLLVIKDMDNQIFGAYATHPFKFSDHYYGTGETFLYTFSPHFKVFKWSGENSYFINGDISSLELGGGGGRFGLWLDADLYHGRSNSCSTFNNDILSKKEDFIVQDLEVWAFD
inactive: [1] 0.03 | [2] 0.093 | [3] 0.036 | [4] 0.016 | [5] -0.058

MRPS6 (UniProt P82932)
inactive: [1] -0.084 | [2] 0.012 | [3] 0.052 | [4] 0.052 | [5] -0.022

Reference: the supplement of paper PMC10849652
